Screening results as filed in PubChem.
LDHA inh – LDHA (human) enzyme inhibition; P00338; purified LDHA, NADH/diaphorase-resazurin fluorescence; hits give low values; activity change, % (values are at about 110 or 230 µM); 480,000 compounds, 0.15% hits; in the data active = activity change below about -30%; inconclusive = mostly about -25% to -30%
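Remaining NADH was detected by diaphorase (0.133 mg/mL) converting 37 µM resazurin to fluorescent resorufin, read at 0 and 20 minutes. The preceding 5-minute room-temperature reaction used 2 nM LDHA, 0.2 mM sodium pyruvate and 0.06 mM NADH at pH 7.4.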
HEK293 tox – cytotoxicity in counter-screen for GLP-1R inverse agonists; 410,000 compounds, 0.13% hits; Potency, µM (highest dose often 38.3 µM), usual class: inhibitors; HEK293 cAMP-luciferase reporter cells, luminescence, 24 h;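 note: loss of luciferase light is scored as toxicity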
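Cells in DMEM/10% Nu serum/1% pen-strep, 1536-well format. Pre-incubated 12 h, dosed with 23 nL compound, incubated a further 24 h. Luciferase detection, 12 min at room temp, luminescence.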
p53 reactivator – mutant p53 re-activation in reporter cells; H1299 p53-A138V BP100-luciferase reporter, luminescence, 24 h; Potency, µM (series often up to 92.2 µM), most hits filed as activators; 320,000 compounds, 0.063% hits; note: nearly all actives have a fitted effect of over 45% in size
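H1299 (p53-null), stable ts p53-A138V + BP100-Luc; 1000 cells/well, Opti-MEM/10% FBS; cpd 4 pt, 1:5; 24 h, 37 deg C, 5% CO2; detection reagent 10 min RT; luminescence.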
GLP1R ag – agonists of human GLP-1 receptor. HEK293 GLP-1R CRE-luciferase, luminescence, 4-6 h; cells express a hypersensitive GLP-1R form. 380,000 compounds, 0.007% hits. P43220. Potency, µM (doses to about 45.6 µM), most hits filed as activators
ClpP mod – qHTS Assay for Activators of ClpP; purified B. subtilis ClpP, FRET peptide cleavage, 20 min; ATP-dependent Clp protease proteolytic subunit (Bacillus subtilis (strain 168)), P80244; Potency, µM (series often up to 57.5 µM); 340,000 compounds, 1.9% hits; active = well fitted falling curve with a large enough effect; inconclusive = small, poorly fitted or top-dose-only effect; inactive = no such curve, though single readings can be large or run the other way; note: the source files actives as falling curves though it sought activators and does not explain the sign; nearly all actives have a fitted effect of over 65% in size
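Buffer: 100 mM Tris/HCl pH8, 100 mM KCl, 0.05% low protease BSA, 2.5% glycerol, 0.01% Tween-20. ClpP 10 microg/mL final; 20 min RT; delta FRET normalized to ADEP and DMSO controls.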
GLP-1R inv ag – acts as inverse agonist at human GLP-1 receptor; P43220; HEK293 GLP-1R CRE-luciferase, luminescence, 24 h; GLP-1R form is constitutively active; Potency, µM (titrated, usually from 38.3 µM), actives largely listed as inhibitors; 410,000 compounds, 1.6% hits; AID 624417; note: nearly all actives have a fitted effect of over 55% in size
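HEK293 cells stably co-expressing a cAMP-responsive luciferase reporter and constitutively active GLP-1R were seeded, incubated 12 h, then exposed to compounds for 24 h at 37 C. Luminescence was read 12 min after detection reagent; inverse agonists lower signal.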
Hits are given with their value; i = inactive; ? = inconclusive; nt = not tested or not shown. Rows were chosen to be rich in hits. Some 2.9% of all compounds tested hit in one or more screens of this group. Unless noted, calls come from the whole dose curve; as a rule, active = well fitted curve in the direction sought with a large enough effect; inconclusive = small, poorly fitted or top-dose-only effect, or another doubt; inactive = no such curve, though single readings can be large; an effect the other way counts as inactive or inconclusive.

SMILES | LDHA inh | HEK293 tox | p53 reactivator | GLP1R ag | ClpP mod | GLP-1R inv ag
Cc1cccc(N(Cc2cc3ccccc3[nH]c2=O)S(=O)(=O)c2ccccc2)c1 | i | i | i | i | 31.6µM | i
COc1ccc2oc(=O)c(C(=O)NCc3cccnc3)cc2c1 | i | i | i | i | 28µM | i
Cc1ccc(C(=O)N2CCC(C(N)=O)CC2)cc1NC(=O)c1nsc2ccccc12 | i | i | nt | nt | i | i
COc1cc2c(cc1OC)C(c1ccc(Cl)cc1)N(c1ccc(C)c(F)c1)C(=O)C2 (centres undefined) | i | i | nt | nt | i | ?
Cc1cc(NCCCN2CCOCC2)n2ncc(-c3ccc(Cl)cc3)c2n1 | i | i | ? | i | 25µM | i
CC[C@H](C)[C@@H]1NC(=O)[C@@H](CC(C)C)NC(=O)[C@H](C(C)C)NC(=O)[C@H]2CSSC[C@H](NC1=O)C(=O)N2 | i | ? | nt | i | i | 4µM
Cc1ccc(-n2ncc3c(N(CC(C)C)CC(C)C)ncnc32)c(C)c1 | i | i | nt | nt | i | 2.82µM
O=C1CN(C(=O)c2ccccc2)C(c2ccccc2)c2cc(F)ccc2N1 (centres undefined) | i | i | i | i | i | i
COC(=O)CCCC1=CC2=CC(=O)C(C)(OC(=O)CCc3ccccc3)C(=O)C2=CO1 (centres undefined) | i | i | i | i | i | i
Cc1noc(C)c1COC(=O)c1ccccc1Sc1ccccc1C#N | i | i | i | i | i | 8.91µM
Cc1cccc(N(Cc2cc3ccccc3[nH]c2=O)C(=O)c2cccc(Cl)c2)c1 | i | i | nt | nt | i | ?
COc1cccc(C#Cc2c(C=O)n(C)c3ccccc23)c1 | i | i | i | i | i | 10µM
COc1ccc(Cn2c(=O)c3c(nc(NCCO)n3C)n(C)c2=O)cc1 | i | i | i | i | 3.55µM | i
CCOC(=O)c1sc2nc(N3CCOCC3)c3c(c2c1N)CCCC3 | i | i | i | i | 32µM | i
O=C(NCc1ccccc1F)c1cc(S(=O)(=O)C2CCS(=O)(=O)C2)ccc1F (centres undefined) | i | nt | nt | nt | nt | nt
CC(C)=CCCC(C)CN1CCC(N2CCC(C(=O)N3CCOCC3)CC2)CC1 (centres undefined) | i | i | i | i | i | 2.5µM
CCOc1ccccc1-n1nnnc1SCC(=O)NC(=O)Cc1ccccc1 | i | i | i | i | 25.1µM | i
CC(C)(C)CC(C)(C)c1ccc(O)c(CN2CCN(CCC#N)CC2)c1 | i | i | i | i | i | 11µM
CCCSC1=NN2CCCC(=O)N=C2S1 | i | i | ? | i | nt | i
COC(=O)C(NC(=O)c1ccco1)(Nc1nc(C)cs1)C(F)(F)F (centres undefined) | i | i | i | i | i | i
Cc1cccc(NC(=S)N=Nc2c(O)[nH]c3ccccc23)c1 | i | 10µM | i | i | i | 10µM
COc1ccc(Cl)cc1NC(=O)C(C)OC(=O)c1cc(CO)oc1C (centres undefined) | i | nt | nt | nt | nt | nt
CCOC(=O)c1[nH]cnc1C(=O)Nc1cccc(N)n1 | i | i | i | i | 14µM | i
CCCN(CC(=O)Nc1ccccc1OC)C(=O)c1cc(-c2ccccc2)nn1-c1ccccc1 | i | i | i | i | i | 10µM
Cc1ccccc1NC(=S)NC(=O)C1CCCCC1 | i | ? | i | i | i | 8.9µM
SMILES | LDHA inh | HEK293 tox | p53 reactivator | GLP1R ag | ClpP mod | GLP-1R inv ag
Cc1ccccc1NC(=O)c1cccnc1 | i | i | i | i | i | i
Cc1ccccc1C1c2[nH]c3ccccc3c2C[C@H]2C(=O)N(C3CC3)CC(=O)N12 (some centres undefined) | i | i | i | i | nt | ?
CCC(C)NC(=O)CSc1nnc(-c2cc(-c3cccs3)nc3ccccc23)o1 (centres undefined) | i | i | i | i | 25µM | i
CCCOc1ccc(-c2c(=O)n(OCc3ccc([N+](=O)[O-])cc3)c3ccccc3[n+]2[O-])cc1 | i | i | i | i | 28µM | i
CCOC(=O)c1c(NC(=O)C2C3C=CC(C3)C2C(=O)O)sc2c1CCC(CC)C2 (centres undefined) | i | i | i | i | 25.1µM | ?
COc1ccccc1CCc1nnc(CCC(=O)NCCC2CCCCO2)o1 (centres undefined) | i | i | nt | i | i | i
COc1cccc2cc(C(=O)NCC3CCCO3)c(=O)oc12 (centres undefined) | i | i | i | i | i | i
O=C(NCCCN1CCCCCC1)C1CCCN(S(=O)(=O)c2cccc3nsnc23)C1 (centres undefined) | i | i | i | i | i | i
COC(c1ccccc1)c1nnc(CCC(=O)NC2C3CC4CC(C3)CC2C4)o1 (centres undefined) | i | i | i | i | i | i
CCC(=O)Nn1cnc2c(c1=O)C1(CCCCC1)Cc1ccccc1-2 | i | i | i | i | i | ?
Cc1ccc(NC(=O)N(Cc2ccc3c(c2)OCO3)Cc2cc3cc4c(cc3[nH]c2=O)OCCO4)cc1 | i | i | i | i | ? | i
COC(=O)c1ccc(NC(=O)CN(Cc2ccccc2)S(=O)(=O)c2ccc(Cl)cc2)cc1 | i | i | nt | nt | i | 8.9µM
Cc1ccc(Nc2ccc(C(=O)O)cc2N)cc1 | i | i | i | i | i | i
CCCOc1ccc(-c2nnc(-c3cccs3)o2)cc1 | i | i | nt | i | 10µM | i
COc1ccccc1/C=C/C1(C(=O)NC2CCCC2)CC(=O)N1c1ccccc1 (centres undefined) | i | i | i | i | i | 3.2µM
CC(C)(CN1CCCC1)NS(=O)(=O)c1ccc(Cl)cc1 | i | i | i | i | nt | i
CCCN1CCN(C(=O)C2CCN(S(=O)(=O)c3c(C)noc3/C=C/c3ccc(C)cc3)CC2)CC1 | i | ? | i | i | i | 3.2µM
COc1ccc(OC)c(NC(=O)CN(c2ccc(C(C)C)cc2)S(=O)(=O)c2c(C)noc2C)c1 | i | i | i | i | i | ?
Cc1ccc(Nc2nc(-c3ccc(O)c(O)c3)cs2)nc1 | i | ? | i | i | nt | ?
CC(C)Cc1nc(N2CCN(C(=O)c3ccco3)CC2)c(C#N)c2c1CCC2 | i | i | i | i | ? | ?
COc1ccc2oc(=O)c(C(=O)NCC3CCCO3)cc2c1 (centres undefined) | i | i | ? | i | 28µM | i
Cc1nc(SCc2ccc(Cl)cc2)c(C#N)c(C)c1Cl | i | i | nt | i | i | i
COCCSc1nnc(NC(=O)c2ccc(OC)c([N+](=O)[O-])c2)s1 | i | i | i | i | i | i
COc1ccc(C(=O)/C(=C/O)N=Nc2ccc(F)cc2)cc1 | i | ? | i | i | nt | 10µM
CC(=O)Oc1ccccc1C(=O)Oc1ccccc1C(=O)O | i | i | i | i | i | i
CCCNC(=O)c1cn(CC)c2cc(N3CCN(C(=O)c4ccco4)CC3)c(F)cc2c1=O | i | i | i | i | i | i
